Data from PubChem BioAssay (EPA / NIEHS).
Calls of active or inactive are those of the source. How the source made its calls: active means hit-call score of the fitted dose curve at least 0.9, where 1 is the maximum; inactive means score below 0.9.

Legend:
[1] = APR_HepG2_CellCycleArrest_24hr: Apredica 24-hour HepG2 Assay for Cell Cycle Arrest (AID 2282905); conditions: imaging, actives raise or lower the signal;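 further: cell cycle arrest scored as ratio of 2N to 4N nuclear DNA content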
Summary of the method: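 Compounds at 0.39–200 uM (0.5% DMSO) for 24 h, then fixed and Hoechst 33342 stained. Cell-cycle analysis of nuclear DNA content by high-content imaging, fitted bidirectionally versus DMSO.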

[2] = APR_HepG2_NuclearSize_24hr: Apredica 24-hour HepG2 Assay for Nuclear Size (AID 2282907); conditions: high-content imaging, actives raise or lower the signal
Summary of the method: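 HepG2 cells exposed 24 h to compounds at 0.39–200 uM (0.5% DMSO), fixed, Hoechst 33342 stained and imaged at 20x; nuclear diameter measured by automated image analysis, fitted bidirectionally against DMSO controls.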

[3] = APR_HepG2_CellLoss_24hr: Apredica 24-hour HepG2 Assay for Cell Loss (AID 2282908); conditions: high-content imaging;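 on AC50: fit in both directions so a hit may be cell loss or gain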
Summary of the method: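 HepG2 cells exposed 24 hr to 0.39–200 uM compound in duplicate at 0.5% v/v final DMSO. Cells fixed in 3.7% formaldehyde and Hoechst 33342-stained. Cell number came from nuclear imaging at 20x. Bidirectional fit versus DMSO.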

[4] = APR_HepG2_MicrotubuleCSK_24hr: Apredica 24-hour HepG2 Assay for Microtubule CSK Stabilty (AID 2282909); conditions: HepG2 microtubule cytoskeleton imaging, actives raise or lower the signal
Summary of the method: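 HepG2 cells were treated 24 hr with compound at 0.39–200 uM in duplicate (0.5% DMSO final), then fixed and permeabilized. Alpha-tubulin immunofluorescence was imaged by high-content microscopy, with bidirectional fitting against DMSO and taxol as positive control.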

[5] = APR_HepG2_MitoticArrest_24hr: Apredica 24-hour HepG2 Assay for Mitotic Arrest (AID 2282910); conditions: high-content imaging, actives raise or lower the signal
Summary of the method: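 HepG2 cells, 24 h exposure at 0.39-200 uM (10 concentrations, duplicate, 0.5% DMSO). Fixed, stained for phospho-histone H3 with Hoechst; imaged by high-content microscopy, bidirectional fit versus DMSO.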

[6] = APR_HepG2_MitoMembPot_24hr: Apredica 24-hour HepG2 Assay for Mitochondrial Membrane Potential (AID 2282911); conditions: imaging, actives raise or lower the signal
Summary of the method: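 Cells are dosed for 24 hr across 0.39 to 200 uM with solvent held at 0.5% DMSO. They are then stained with 250 nM MitoTracker Red CMXRos for 30 min, fixed in 3.7% formaldehyde and imaged.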

[7] = APR_HepG2_MitoMass_24hr: Apredica 24-hour HepG2 Assay for Mitochondrial Mass (AID 2282912); conditions: high-content imaging, actives raise or lower the signal
Summary of the method: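 HepG2 cells exposed 24 hr to 0.39–200 uM compound, 0.5% v/v DMSO, in duplicate. Stained before fixation with 250 nM MitoTracker Red CMXRos for 30 min, then imaged at 20x with Hoechst nuclei. Fitted in both directions against DMSO.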

[8] = APR_HepG2_p53Act_24hr: Apredica 24-hour HepG2 Assay for p53 Activation (AID 2282913); conditions: high-content imaging, actives raise or lower the signal;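 further: p53 protein immunofluorescence averaged per cell in HepG2 with Hoechst nuclei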
Summary of the method: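 Human HepG2 liver cells; 24 hr cpd treatment, 0.39–200 uM, 0.5% DMSO final. Fixed in 3.7% formaldehyde, permeabilized with 0.5% Triton X-100, stained with anti-p53/Cy5 plus Hoechst 33342. Six images per well at 20x; gain or loss vs DMSO.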

[9] = APR_HepG2_CellCycleArrest_72hr: Apredica 72-hour HepG2 Assay for Cell Cycle Arrest (AID 2282914); conditions: high-content imaging, actives raise or lower the signal
Summary of the method: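 Read-out is Hoechst-stained nuclear DNA content measured by automated fluorescence imaging (20x, six images per well), fitted in both directions relative to DMSO. Human HepG2 liver cells received 0.39–200 uM compound for 72 hr at 0.5% v/v DMSO.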

[10] = APR_HepG2_CellLoss_72hr: Apredica 72-hour HepG2 Assay for Cell Loss (AID 2282915); conditions: high-content imaging
Summary of the method: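 HepG2 cells exposed 72 h to compound at 0.39–200 uM (10 concentrations, duplicate) in 0.5% DMSO. Fixed with 3.7% formaldehyde and Hoechst 33342-stained. Imaged at 20x; nuclear count gives cell number, fitted bidirectionally versus DMSO.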

[11] = APR_HepG2_P-H2AX_72hr: Apredica 72-hour HepG2 Assay for H2AX Phosphorylation (AID 2282916); conditions: imaging, actives raise or lower the signal;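 further: phospho-histone H2A.x immunostain intensity per cell marking DNA damage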
Summary of the method: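 HepG2 cells treated 72 h at 0.39–200 uM, 0.5% DMSO final, duplicates. Formaldehyde-fixed, Triton-permeabilised, immunostained for phospho-H2A.x with Hoechst; fluorescence imaged at 20x, bidirectional fit versus DMSO.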

[12] = APR_HepG2_MitoticArrest_72hr: Apredica 72-hour HepG2 Assay for Mitotic Arrest (AID 2282918); conditions: high-content imaging, actives raise or lower the signal
Summary of the method: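 Read-out is phospho-histone H3 immunofluorescence with Hoechst nuclear segmentation, imaged at 20x. Human HepG2 liver cells received ten concentrations (0.39–200 uM, final DMSO 0.5% v/v) for 72 hr before fixation. Gain or loss of signal was fitted relative to DMSO.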

[13] = APR_HepG2_MicrotubuleCSK_72hr: Apredica 72-hour HepG2 Assay for Microtubule CSK Stabilty (AID 2282919); conditions: HepG2 microtubule cytoskeleton, high-content imaging, actives raise or lower the signal
Summary of the method: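 HepG2 cells were exposed 72 hr to compound at 0.39–200 uM in duplicate (0.5% DMSO final), then fixed and permeabilized. Alpha-tubulin immunofluorescence was imaged by high-content microscopy, with bidirectional fitting against DMSO and taxol as positive control.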

[14] = APR_HepG2_P-H2AX_24hr: Apredica 24-hour HepG2 Assay for H2AX Phosphorylation (AID 2282920); conditions: high-content imaging, actives raise or lower the signal
Summary of the method: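 HepG2, 24 hr, cpd 0.39–200 uM (10 conc, duplicate), DMSO 0.5% v/v final. Fix 3.7% formaldehyde, Triton X-100 permeabilize, anti-phospho-H2A.x 1:200 + Hoechst 2 ug/mL. Imaged, bidirectional fit vs DMSO.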

[15] = APR_HepG2_StressKinase_72hr: Apredica 72-hour HepG2 Assay for Stress Kinase (AID 2282921); conditions: HepG2 stress kinase (phospho-c-Jun) imaging, actives raise or lower the signal
Summary of the method: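 HepG2 cells treated 72 hr with 0.39–200 uM compound, 0.5% v/v DMSO, duplicate wells. After formaldehyde fixation and Triton permeabilization, stained with anti-phospho-c-Jun (1:500) and Cy3 secondary, imaged at 20x. Fitted in both directions against DMSO.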

[16] = APR_HepG2_StressKinase_24hr: Apredica 24-hour HepG2 Assay for Stress Kinase (AID 2282922); conditions: HepG2 stress kinase (phospho-c-Jun) imaging, actives raise or lower the signal
Summary of the method: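 HepG2 cells exposed 24 h to 0.39–200 uM compound in duplicate (0.5% v/v DMSO final). Cells fixed in 3.7% formaldehyde, permeabilized and immunostained for phospho-c-Jun; read by high-content fluorescence imaging, fitted bidirectionally against DMSO.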

[17] = APR_HepG2_p53Act_72hr: Apredica 72-hour HepG2 Assay for p53 Activation (AID 2282923); conditions: high-content imaging, actives raise or lower the signal;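 further: average cellular p53 protein immunofluorescence intensity in HepG2 cells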
Summary of the method: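 HepG2 cells exposed 72 h to 0.39–200 uM in 0.5% DMSO, duplicates. Fixed, permeabilized cells immunostained for p53 (Cy5) with Hoechst; imaged at 20x, fluorescence analyzed bidirectionally against DMSO.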

[18] = APR_HepG2_MitoMass_72hr: Apredica 72-hour HepG2 Assay for Mitochondrial Mass (AID 2282924); conditions: high-content imaging, actives raise or lower the signal;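 further: MitoTracker Red CMXRos stain intensity per cell imaged as mitochondrial mass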
Summary of the method: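 HepG2 cells dosed 72 hr at 0.39–200 uM (0.5% DMSO), in duplicate. MitoTracker Red CMXRos 250 nM loaded 30 min before formaldehyde fixation; high-content fluorescence imaging, bidirectional fit versus DMSO.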

[19] = APR_HepG2_MitoMembPot_72hr: Apredica 72-hour HepG2 Assay for Mitochondrial Membrane Potential (AID 2282917); conditions: imaging, actives raise or lower the signal
Summary of the method: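 HepG2 cells dosed 72 hr with compound at 0.39–200 uM in duplicate, 0.5% v/v DMSO final. Mitochondria stained with 250 nM MitoTracker Red CMXRos for 30 min before formaldehyde fixation, imaged by high-content fluorescence; bidirectional fit versus DMSO.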

Measured: AC50

C[C@]12C=CC(=O)C=C1CC[C@H]1[C@@H]3C[C@@H](O)[C@](O)(C(=O)CO)[C@@]3(C)C[C@H](O)[C@@]12F
not listed: [19]
inactive: all other assays above

CCN(CC)C(=S)SSC(=S)N(CC)CC
active: [3] 50.6 µM | [4] 78.9 µM | [5] 25.2 µM | [7] 26.1 µM | [8] 4.83 µM | [9] 3.04 µM | [10] 22.9 µM | [11] 27.1 µM | [12] 23.5 µM | [13] 60.7 µM | [14] 7.04 µM | [15] 31 µM | [16] 87.4 µM | [17] 12 µM | [18] 14.4 µM
inactive: [1] | [2] | [6]

CCOC(N)=O
not listed: [19]
inactive: all other assays above

c1ccc2cc3ccccc3cc2c1
active: [1] 106 µM | [3] 100 µM | [9] 110 µM | [10] 139 µM | [11] 112 µM | [14] 107 µM
not listed: [12] | [13] | [18] | [19]
inactive: all other assays above

Cn1c(=O)c2[nH]cnc2n(C)c1=O
inactive: all assays above

CCc1ccc(O)c(C(C)(C)C)c1
inactive: [2] | [8] | [9] | [13] | [14] | [16] | [18]
active: [1] 98.1 µM | [3] 83.8 µM | [4] 80.7 µM | [5] 101 µM | [6] 86.2 µM | [7] 105 µM | [10] 80.7 µM | [11] 79.6 µM | [12] 81.3 µM | [15] 84.8 µM | [17] 71.6 µM

C=CN1CCCC1=O
inactive: all assays above
